Measurements reported in the supplement of paper PMC11732987, “Enantioselective OTUD7B fragment discovery through chemoproteomics screening and high-throughput optimisation” (Communications Chemistry, 2025).

Experiments:
Assay in all cases: log2 ratio of Biotin-Ahx-Ub-VS probe labelling (fragment/DMSO); higher = less target engagement (more negative = stronger competition), active = hit call of the paper (q ≤ 0.05, log2 ratio ≤ -1)
Conditions in all cases: compound concentration: 200 uM; treatment time: 3 h
ALG13 = molecular target: T1, ALG13 (UniProt Q9NP73)
T1 sequence (whole entry): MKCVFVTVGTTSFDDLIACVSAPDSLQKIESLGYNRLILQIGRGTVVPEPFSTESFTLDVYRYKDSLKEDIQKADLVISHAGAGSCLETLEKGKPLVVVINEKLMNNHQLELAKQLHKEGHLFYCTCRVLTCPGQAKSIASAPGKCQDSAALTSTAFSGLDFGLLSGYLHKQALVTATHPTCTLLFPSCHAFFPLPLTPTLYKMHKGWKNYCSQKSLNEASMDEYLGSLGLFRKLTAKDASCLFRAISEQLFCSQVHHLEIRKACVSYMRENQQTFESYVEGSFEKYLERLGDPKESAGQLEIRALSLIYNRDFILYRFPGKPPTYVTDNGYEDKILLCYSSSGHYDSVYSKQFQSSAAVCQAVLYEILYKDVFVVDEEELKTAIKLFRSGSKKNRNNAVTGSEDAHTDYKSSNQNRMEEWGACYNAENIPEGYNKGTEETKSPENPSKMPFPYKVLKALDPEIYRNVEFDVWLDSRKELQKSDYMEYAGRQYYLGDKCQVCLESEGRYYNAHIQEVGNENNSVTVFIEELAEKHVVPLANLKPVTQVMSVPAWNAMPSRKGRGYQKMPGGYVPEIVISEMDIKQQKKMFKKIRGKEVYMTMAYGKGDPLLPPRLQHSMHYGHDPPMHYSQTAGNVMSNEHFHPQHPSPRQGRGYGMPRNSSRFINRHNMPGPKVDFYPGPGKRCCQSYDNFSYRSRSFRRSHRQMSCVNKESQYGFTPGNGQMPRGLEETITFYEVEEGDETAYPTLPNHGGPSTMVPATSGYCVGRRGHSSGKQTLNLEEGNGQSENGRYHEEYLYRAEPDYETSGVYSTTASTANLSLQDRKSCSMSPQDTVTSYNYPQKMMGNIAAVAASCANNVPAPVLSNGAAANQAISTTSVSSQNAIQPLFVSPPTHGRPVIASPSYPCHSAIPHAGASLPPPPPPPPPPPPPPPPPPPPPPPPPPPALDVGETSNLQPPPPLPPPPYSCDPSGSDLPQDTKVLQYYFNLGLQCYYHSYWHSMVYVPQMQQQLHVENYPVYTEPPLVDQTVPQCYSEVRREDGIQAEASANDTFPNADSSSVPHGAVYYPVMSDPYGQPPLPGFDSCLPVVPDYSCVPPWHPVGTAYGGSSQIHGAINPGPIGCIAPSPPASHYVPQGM
Method in brief: (§1)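 Labelling with Biotin-Ahx-Ub-VS (0.5 µM final, 1 h) followed a 3 h triplicate treatment of HEK293T lysate (495 µg per sample, Tris/CHAPS/IGEPAL buffer with protease inhibitors) with fragment at 200 µM or vehicle. Labelled DUBs were NeutrAvidin-enriched, digested with LysC and trypsin, and run by diaPASEF LC-MS/MS. The values, average log2 fragment/vehicle ratios by unpaired t-test, come from global-median-normalised Spectronaut label-free quantities. Proteins with ≥2 unique peptides were used.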

ATXN3 = ATXN3 (UniProt P54252)
Method in brief: as §1

BAP1 = molecular target: T2, BAP1 (UniProt Q92560)
T2 sequence (whole entry): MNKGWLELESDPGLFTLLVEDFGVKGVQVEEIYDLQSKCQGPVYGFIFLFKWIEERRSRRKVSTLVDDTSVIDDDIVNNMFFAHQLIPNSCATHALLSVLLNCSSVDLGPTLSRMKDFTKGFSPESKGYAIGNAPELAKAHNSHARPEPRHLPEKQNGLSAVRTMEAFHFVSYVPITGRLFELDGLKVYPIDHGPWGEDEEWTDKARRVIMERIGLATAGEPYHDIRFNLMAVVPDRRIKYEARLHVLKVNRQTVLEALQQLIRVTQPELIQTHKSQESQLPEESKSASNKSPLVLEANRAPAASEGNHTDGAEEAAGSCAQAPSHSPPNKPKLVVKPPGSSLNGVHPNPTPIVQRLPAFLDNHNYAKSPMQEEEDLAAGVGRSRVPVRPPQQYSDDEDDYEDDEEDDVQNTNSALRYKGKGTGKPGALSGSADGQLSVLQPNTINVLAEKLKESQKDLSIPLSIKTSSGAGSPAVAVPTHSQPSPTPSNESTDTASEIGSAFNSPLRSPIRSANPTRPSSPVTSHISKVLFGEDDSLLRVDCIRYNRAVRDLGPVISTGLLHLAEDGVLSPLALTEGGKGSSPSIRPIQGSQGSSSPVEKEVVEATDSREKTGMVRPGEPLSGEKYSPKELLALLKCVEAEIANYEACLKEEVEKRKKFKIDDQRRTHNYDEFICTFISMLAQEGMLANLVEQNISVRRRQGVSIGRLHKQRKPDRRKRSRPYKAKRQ
Method in brief: as §1

EIF3F = EIF3F (UniProt O00303)
Method in brief: as §1

EIF3H = EIF3H (UniProt O15372)
Method in brief: as §1

FAM105A = molecular target: T3, FAM105A (UniProt Q9NUU6)
T3 sequence (whole entry): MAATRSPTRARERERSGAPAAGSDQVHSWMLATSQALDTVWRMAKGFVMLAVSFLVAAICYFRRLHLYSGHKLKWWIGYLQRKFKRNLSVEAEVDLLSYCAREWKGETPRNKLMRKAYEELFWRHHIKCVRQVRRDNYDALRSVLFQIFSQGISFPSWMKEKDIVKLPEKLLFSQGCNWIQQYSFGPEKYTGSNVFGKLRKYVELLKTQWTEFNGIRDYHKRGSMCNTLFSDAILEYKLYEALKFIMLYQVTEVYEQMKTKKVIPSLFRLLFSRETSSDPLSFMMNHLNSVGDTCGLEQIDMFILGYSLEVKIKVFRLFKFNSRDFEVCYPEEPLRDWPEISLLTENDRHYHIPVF
Method in brief: as §1

OTUB1 = OTUB1 (UniProt Q96FW1)
Method in brief: as §1

OTUD4 = molecular target: T4, OTUD4 (UniProt Q01804)
T4 sequence (whole entry): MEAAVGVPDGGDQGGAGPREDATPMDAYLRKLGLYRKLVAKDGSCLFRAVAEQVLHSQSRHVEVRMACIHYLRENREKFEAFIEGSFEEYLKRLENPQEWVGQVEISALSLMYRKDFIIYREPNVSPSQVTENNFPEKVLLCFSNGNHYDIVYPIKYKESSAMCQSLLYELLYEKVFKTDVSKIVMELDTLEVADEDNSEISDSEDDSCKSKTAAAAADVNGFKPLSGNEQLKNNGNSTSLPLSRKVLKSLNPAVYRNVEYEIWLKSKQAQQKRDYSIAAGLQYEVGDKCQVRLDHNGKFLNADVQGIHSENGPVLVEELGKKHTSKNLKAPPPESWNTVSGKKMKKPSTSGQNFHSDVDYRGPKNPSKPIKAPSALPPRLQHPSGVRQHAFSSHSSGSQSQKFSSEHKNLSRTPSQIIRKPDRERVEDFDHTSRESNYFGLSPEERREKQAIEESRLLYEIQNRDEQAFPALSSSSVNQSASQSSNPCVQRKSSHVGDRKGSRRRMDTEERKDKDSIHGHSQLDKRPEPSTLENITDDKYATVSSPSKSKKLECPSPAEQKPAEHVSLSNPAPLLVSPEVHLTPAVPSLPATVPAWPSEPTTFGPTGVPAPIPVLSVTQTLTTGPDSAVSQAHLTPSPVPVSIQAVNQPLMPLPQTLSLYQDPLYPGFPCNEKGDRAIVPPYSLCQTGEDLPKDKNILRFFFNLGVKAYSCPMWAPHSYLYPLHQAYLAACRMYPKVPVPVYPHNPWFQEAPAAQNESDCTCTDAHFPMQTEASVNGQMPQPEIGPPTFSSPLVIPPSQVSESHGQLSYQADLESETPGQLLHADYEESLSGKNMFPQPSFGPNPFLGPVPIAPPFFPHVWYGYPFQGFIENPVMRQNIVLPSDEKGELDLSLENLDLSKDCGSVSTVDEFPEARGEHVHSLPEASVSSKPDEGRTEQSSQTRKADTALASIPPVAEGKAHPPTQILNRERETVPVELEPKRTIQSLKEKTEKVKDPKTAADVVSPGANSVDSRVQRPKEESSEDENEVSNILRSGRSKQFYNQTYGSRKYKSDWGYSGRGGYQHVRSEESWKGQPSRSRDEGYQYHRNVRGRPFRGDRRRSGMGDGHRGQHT
Method in brief: as §1

OTUD5 = molecular target: T5, OTUD5 (UniProt Q96G74)
T5 sequence (whole entry): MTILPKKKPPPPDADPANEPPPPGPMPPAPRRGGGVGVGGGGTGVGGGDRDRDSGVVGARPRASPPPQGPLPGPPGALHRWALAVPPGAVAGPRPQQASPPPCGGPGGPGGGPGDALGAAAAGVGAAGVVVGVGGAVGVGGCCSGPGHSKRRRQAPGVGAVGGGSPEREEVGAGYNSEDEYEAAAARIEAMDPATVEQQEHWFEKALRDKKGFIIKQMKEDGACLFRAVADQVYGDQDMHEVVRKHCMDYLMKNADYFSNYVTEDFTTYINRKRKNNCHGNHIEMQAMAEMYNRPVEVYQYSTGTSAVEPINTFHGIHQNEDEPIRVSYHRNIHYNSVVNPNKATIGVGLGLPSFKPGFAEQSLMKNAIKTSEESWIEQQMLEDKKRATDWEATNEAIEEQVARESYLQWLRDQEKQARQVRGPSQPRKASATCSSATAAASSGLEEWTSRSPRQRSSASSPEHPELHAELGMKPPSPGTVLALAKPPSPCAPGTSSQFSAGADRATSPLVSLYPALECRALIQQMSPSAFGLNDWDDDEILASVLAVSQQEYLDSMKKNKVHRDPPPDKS
Method in brief: as §1

Measured: log2 ratio of Biotin-Ahx-Ub-VS probe labelling

EIF3F, sequence (O00303 whole entry): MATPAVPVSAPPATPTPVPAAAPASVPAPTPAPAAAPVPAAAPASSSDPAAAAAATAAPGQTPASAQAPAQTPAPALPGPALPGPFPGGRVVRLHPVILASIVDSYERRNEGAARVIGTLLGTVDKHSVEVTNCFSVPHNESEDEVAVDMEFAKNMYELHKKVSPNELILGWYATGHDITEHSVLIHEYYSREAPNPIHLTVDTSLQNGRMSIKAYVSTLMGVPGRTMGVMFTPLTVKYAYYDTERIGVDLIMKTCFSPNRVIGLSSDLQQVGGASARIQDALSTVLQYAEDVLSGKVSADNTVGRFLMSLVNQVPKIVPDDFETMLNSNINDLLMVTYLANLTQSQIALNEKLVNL
EIF3H, sequence (O15372 whole entry): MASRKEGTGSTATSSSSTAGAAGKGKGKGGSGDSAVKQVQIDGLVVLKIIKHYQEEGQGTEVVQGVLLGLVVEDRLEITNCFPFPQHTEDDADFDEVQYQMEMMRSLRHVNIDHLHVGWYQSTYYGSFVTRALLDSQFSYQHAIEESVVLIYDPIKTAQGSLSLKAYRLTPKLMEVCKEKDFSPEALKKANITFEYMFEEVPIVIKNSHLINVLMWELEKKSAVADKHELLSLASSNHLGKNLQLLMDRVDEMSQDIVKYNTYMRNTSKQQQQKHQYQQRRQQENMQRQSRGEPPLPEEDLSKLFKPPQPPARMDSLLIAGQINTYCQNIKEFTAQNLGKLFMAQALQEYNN
ATXN3, sequence (P54252 whole entry): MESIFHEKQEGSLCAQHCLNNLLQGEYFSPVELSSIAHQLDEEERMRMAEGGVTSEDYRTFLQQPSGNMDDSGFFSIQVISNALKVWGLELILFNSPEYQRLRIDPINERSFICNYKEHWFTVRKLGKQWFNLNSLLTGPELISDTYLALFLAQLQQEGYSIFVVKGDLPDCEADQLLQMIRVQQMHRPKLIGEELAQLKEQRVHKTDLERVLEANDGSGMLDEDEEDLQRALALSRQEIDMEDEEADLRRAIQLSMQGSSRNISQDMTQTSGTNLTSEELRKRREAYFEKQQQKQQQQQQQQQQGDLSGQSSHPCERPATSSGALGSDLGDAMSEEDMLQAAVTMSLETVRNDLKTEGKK
OTUB1, sequence (Q96FW1 whole entry): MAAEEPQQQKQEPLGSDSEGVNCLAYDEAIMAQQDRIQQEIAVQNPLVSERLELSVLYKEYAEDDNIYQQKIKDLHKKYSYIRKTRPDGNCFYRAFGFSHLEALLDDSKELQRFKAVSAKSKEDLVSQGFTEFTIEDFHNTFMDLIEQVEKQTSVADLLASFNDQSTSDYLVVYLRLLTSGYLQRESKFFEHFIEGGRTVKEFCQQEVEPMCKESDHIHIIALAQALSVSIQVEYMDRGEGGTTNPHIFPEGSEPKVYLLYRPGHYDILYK

Cc1ccc(N2CCC(NC(=O)CCl)C2=O)cc1 (centres undefined)
active: BAP1 -2.46
inactive: ALG13 -0.511 | ATXN3 -0.0941 | EIF3F 0.043 | EIF3H -0.278 | FAM105A 0.0934 | OTUB1 0.0513 | OTUD4 0.0319 | OTUD5 0.0904
